Measurements reported in PubChem BioAssay AID1159580 (chemical genetic matrix, 2015).
Several values for one entry are separate records, joined by “and”; a condition that tells them apart may be missing. Equal values may be shown once. The whole screen tested about 5,500 compounds, of which about 2,000 (36%) were called active. Another 18% or so got no clear call; they are omitted. Cut-off read from the data, not from the text of the source: active = normalized growth mostly below about 0.91 (no sharp cut-off); inconclusive = no clear call, values can overlap the other calls; inactive = mostly above about 0.92. The list shows a part of the results.

Assay: chemical genetic growth profiling, strain panel (AID 1159580);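 note: tested at 20 µM; growth read once vehicle control cultures reached saturation at 30 °C; 1 = growth at the plate median or of vehicle wells; lower values mean less growth of the strain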
Conditions: S. cerevisiae deletion strains, growth OD

Measured: normalized growth

NC(Cc1c[nH]c2ccccc12)C(=O)O (configuration not stated)
inactive: locus YAL013W, strain DEP1, stronger effect = lower value 1 | locus YAL021C, strain ccr4, stronger effect = lower value 1 | locus YAL026C, strain drs2, stronger effect = lower value 1.01 | locus YAL030W, strain snc1, stronger effect = lower value 1.02 | locus YBL061C, strain skt5, stronger effect = lower value 1.04 | locus YBR009C, strain hhf1, stronger effect = lower value 1 | locus YBR021W, strain FUR4, stronger effect = lower value 1.01 | locus YBR023C, strain chs3, stronger effect = lower value 1.02 | locus YBR171W, strain sec66, stronger effect = lower value 1.03 | locus YBR229C, strain ROT2, stronger effect = lower value 0.957 | locus YBR231C, strain swc5, stronger effect = lower value 1.02 | locus YBR279W, strain paf1, stronger effect = lower value 1.02 | locus YCL011C, strain gbp2, stronger effect = lower value 1.02 | locus YCL016C, strain dcc1, stronger effect = lower value 1.01 | locus YCL029C, strain bik1, stronger effect = lower value 0.98 | locus YCL061C, strain MRC1, stronger effect = lower value 1.01 | locus YCL069W, strain vba3, stronger effect = lower value 1.03 | locus YCR088W, strain abp1, stronger effect = lower value 1.02 | locus YDL005C, strain med2, stronger effect = lower value 1.03 | locus YDL035C, strain GPR1, stronger effect = lower value 1 | locus YDL040C, strain nat1, stronger effect = lower value 1.03 | locus YDL074C, strain BRE1, stronger effect = lower value 1.02 | locus YDL101C, strain DUN1, stronger effect = lower value 0.984 | locus YDL134C, strain PPH21, stronger effect = lower value 0.961 | locus YDL185W, strain tfp1, stronger effect = lower value 0.986 | locus YDL192W, strain arf1, stronger effect = lower value 0.984 | locus YDR001C, strain nth1, stronger effect = lower value 1.04 | locus YDR069C, strain doa4, stronger effect = lower value 1 | locus YDR101C, strain arx1, stronger effect = lower value 0.996 | locus YDR137W, strain rgp1, stronger effect = lower value 1.03 | locus YDR150W, strain NUM1, stronger effect = lower value 0.965 | locus YDR159W, strain sac3, stronger effect = lower value 1.02 | locus YDR162C, strain NBP2, stronger effect = lower value 0.998 | locus YDR195W, strain ref2 1.02 | locus YDR297W, strain sur2, stronger effect = lower value 1.02 | locus YDR318W, strain mcm21, stronger effect = lower value 0.988 | locus YDR334W, strain swr1, stronger effect = lower value 1.02 | locus YDR335W, strain msn5, stronger effect = lower value 1.03 | locus YDR388W, stronger effect = lower value 0.997 | locus YDR392W, strain spt3, stronger effect = lower value 0.939 | locus YDR502C, strain sam2, stronger effect = lower value 0.997 | locus YEL003W, strain gim4, stronger effect = lower value 1.01 | locus YEL037C, strain rad23, stronger effect = lower value 1.02 | locus YEL061C, strain CIN8 (second series), stronger effect = lower value 1.02 | locus YEL061C, strain CIN8, stronger effect = lower value 0.987 | locus YER015W, strain faa2, stronger effect = lower value 1.02 | locus YER016W, strain bim1, stronger effect = lower value 1.02 | locus YER110C, stronger effect = lower value 0.98 | locus YER111C, strain swi4, stronger effect = lower value 1.03 | locus YER155C, strain BEM2 (second series), stronger effect = lower value 0.997 | locus YER155C, strain BEM2, stronger effect = lower value 1.01 | locus YER167W, strain BCK2, stronger effect = lower value 1.01 | locus YFR010W, strain ubp6, stronger effect = lower value 1.02 | locus YGL078C, strain dbp3, stronger effect = lower value 0.982 | locus YGL086W, strain mad1, stronger effect = lower value 1.01 | locus YGL167C, strain pmr1, stronger effect = lower value 1.02 | locus YGL173C, strain kem1, stronger effect = lower value 1.03 | locus YGL227W, strain vid30, stronger effect = lower value 1.03 | locus YGL240W, strain doc1, stronger effect = lower value 1 | locus YGL248W, strain PDE1, stronger effect = lower value 0.991 | locus YGL253W, strain hxk2, stronger effect = lower value 1.01 | locus YGR078C, strain PAC10, stronger effect = lower value 0.991 | locus YGR135W, strain pre9, stronger effect = lower value 0.993 | locus YGR229C, strain SMI1, stronger effect = lower value 1 | locus YGR252W, strain gcn5, stronger effect = lower value 0.981 | locus YHR013C, strain ard1, stronger effect = lower value 1.02 | locus YHR027C, strain rpn1, stronger effect = lower value 1.02 | locus YHR030C, strain SLT2, stronger effect = lower value 0.988 and 0.966 | locus YHR079C, strain IRE1 (second series), stronger effect = lower value 0.989 | locus YHR079C, strain IRE1, stronger effect = lower value 0.983 | locus YHR094C, strain hxt1, stronger effect = lower value 0.988 | locus YHR129C, strain ARP1, stronger effect = lower value 0.993 | locus YHR142W, strain chs7, stronger effect = lower value 1.03 | locus YHR200W, strain rpn10, stronger effect = lower value 0.995 | locus YIL066C, strain RNR3, stronger effect = lower value 0.979 | locus YIL073C, strain SPO22, stronger effect = lower value 1 | locus YIL125W, strain kgd1, stronger effect = lower value 0.998 | locus YIR030C, strain dcg1, stronger effect = lower value 0.992 | locus YJL092W, strain hpr5, stronger effect = lower value 1.03 | locus YJL095W, strain BCK1 (second series), stronger effect = lower value 1.02 | locus YJL095W, strain BCK1, stronger effect = lower value 1.04 and 0.984 | locus YJL115W, strain asf1, stronger effect = lower value 1.03 | locus YJL129C, strain trk1, stronger effect = lower value 1.02 | locus YJL134W, strain LCB3, stronger effect = lower value 0.987 | locus YJL154C, strain vps35, stronger effect = lower value 1.02 | locus YJL164C, strain tpk1, stronger effect = lower value 1 | locus YJL166W, strain qcr8, stronger effect = lower value 1.01 | locus YJL168C, strain set2, stronger effect = lower value 0.99 | locus YJL187C, strain SWE1 (second series), stronger effect = lower value 0.973 | locus YJL187C, strain SWE1, stronger effect = lower value 1.03 | locus YJR043C, strain POL32, stronger effect = lower value 1.01 | locus YJR066W, strain TOR1, stronger effect = lower value 0.978
